# Values without a mark were called inactive.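 Rule for the calls: active = combined score above 50, rising as EC50 falls below 10 µM and growth at top dose drops; inactive = the rest.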 Peptide text beside a SMILES is read from it. * marks the point of attachment. Cbz = O=C(OCc1ccccc1)*
# Test system: YE4008
# Assay: yeast strain panel proliferation effects – secondary panel, OD600, 26S proteasome disassembly project, profiling panel (AID 2125)
# Conditions: S. cerevisiae strain panel, growth OD600, 6-8 h, at 100 µM, hits give low values
row,Compound,percent response (growth) [%]
1,CC(=O)N1C(=O)C(=C2C=C(C)OC(C)=C2)c2ccccc21,56.6
2,CC(C)C[C@@H](C=O)NC(=O)[C@H](CC(C)C)NC(=O)[C@H](CC(C)C)NC(=O)OCc1ccccc1 (Cbz-Leu-Leu-Leu-aldehyde),88.2

# Reference: PubChem BioAssay AID2125 (NMMLSC, 2009)
